Potency and max activation data for seven molecules are collected here from PubChem BioAssay (Tox21).

The nature of test [1]: Human pregnane X receptor (PXR) small molecule agonists, qHTS cell viability counter screen (AID 1346977). Also: nearly all actives have a fitted effect of over 50% in size. Also: potency is read from the fitted curve at half-maximal effect. An outline of the steps:
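PXR-Luc HepG2 cells in medium with 5% charcoal-stripped FBS were pre-incubated 5hr, then exposed to compounds for 24hr at 37C. Viability was read in the same wells by CellTiter-Fluor fluorescence, reagent added after 23hr with a 1hr incubation.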

Test [2] is described as follows: Caspase-3/7 induction in HepG2 cells by small molecules, qHTS assay (AID 1346978). Also: % is scaled to controls: 0 for no effect and ±100 for the full control effect; nearly all actives have a fitted effect of over 15% in size. An outline of the steps: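 Wild-type HepG2 cells (2,000/well) were settled 5 h at 37 C, 5% CO2, then exposed to compounds in DMSO for 17 h. Caspase-3/7 activity was read by luminescence 30 min after adding Caspase-Glo 3/7 reagent at room temperature.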
For orientation: In qHTS, concentration-response curves come from the screen itself.

Test [3] can be described thus: Caspase-3/7 induction in CHO-K1 cells by small molecules, qHTS assay (AID 1346980). Also: % is scaled to controls: 0 for no effect and ±100 for the full control effect; nearly all actives have a fitted effect of over 15% in size. A digest of the protocol: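 Wild-type cells were seeded at 1,500 per well and settled 5 hr at 37 C, 5% CO2, then exposed to DMSO-dissolved compounds for 17 hr. Caspase-Glo 3/7 reagent was added, and luminescence was read after 30min at room temperature.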
The nature of test [4]: Caspase-3/7 induction in HepG2 cells by small molecules, qHTS cell viability counter screen (AID 1346981). Also: nearly all actives have a fitted effect of over 30% in size. Also: potency is read from the fitted curve at half-maximal effect. An outline of the steps:
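After a 5-hr attachment period at 37 C and 5% CO2, wild-type HepG2 cells received compounds in DMSO. Sixteen hours later CellTiter-Fluor was dispensed and the fluorescent signal quantified after a further hour.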

For test [5], the target named is Nuclear receptor subfamily 1 group I member 2 (Homo sapiens) (UniProt O75469). The test is described as follows: Human pregnane X receptor (PXR) small molecule agonists, qHTS assay (AID 1346982). Also: nearly all actives have a fitted effect of over 35% in size. Also: potency is read from the fitted curve at half-maximal effect. As to activation: % is scaled to controls: 0 for no effect and ±100 for the full control effect. A digest of the protocol:
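Tox21 qHTS; PXR-Luc HepG2; compounds pinned from DMSO; 24 hr, 37 C; ONE-Glo luciferase detection, 30 min room temperature.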

For test [6], the target named is Acetylcholinesterase (Homo sapiens) (UniProt P22303). Nature of the test: Acetylcholinesterase (AChE) small molecule antagonists: colormetric cell-based qHTS assay (AID 1347395; calls by dose curve; also: % is scaled to controls: 0 for no effect and ±100 for the full control effect; nearly all actives have a fitted effect of over 30% in size). An outline of the steps:
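SH-SY5Y cells, plated overnight at 37 C, were exposed to compounds for 30 min at 37 C and 5% CO2. Acetylthiocholine plus DTNB was then added, and thiocholine from endogenous AChE was quantified colorimetrically after 90 min at 37 C.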

Test [7] shares this target. Nature of the test: Acetylcholinesterase (AChE) small molecule antagonists: enzyme-based qHTS assay (AID 1347397; calls by dose curve; also: % is scaled to controls: 0 for no effect and ±100 for the full control effect; nearly all actives have a fitted effect of over 55% in size). Conditions: Potency: AChE enzyme activity inhibition. A digest of the protocol:
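Compound or DMSO vehicle was pin-transferred onto recombinant human AChE (50 mU/mL as dispensed) and left 30 min at room temperature. Acetylthiocholine with DTNB then started the reaction, read colorimetrically 10 min later.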

Test [8] shares this target. Nature of the test: Acetylcholinesterase (AChE) small molecule antagonists: fluorescence cell-based qHTS assay (AID 1347398; calls by dose curve; also: % is scaled to controls: 0 for no effect and ±100 for the full control effect; nearly all actives have a fitted effect of over 50% in size). Conditions: Potency: AChE activity. An outline of the steps:
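Using neuroblastoma SH-SY5Y cells as the enzyme source, test chemicals are preincubated 30 min at 37 C; AChE-driven acetylthiocholine cleavage is then quantified by thiocholine-dependent Thiolite Green fluorescence after 40 min at room temperature.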

The target is the same in test [9]. Nature of the test: Acetylcholinesterase (AChE) small molecule antagonists: enzyme-based qHTS assay with human liver microsomes (AID 1347399; calls by dose curve; also: % is scaled to controls: 0 for no effect and ±100 for the full control effect; nearly all actives have a fitted effect of over 60% in size). Conditions: Potency: qHTS inhibition. A digest of the protocol: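 Recombinant human AChE (50 mU/mL in the enzyme mix) and human liver microsomes (0.25 mg/mL final) were preincubated with compound and NADPH (0.25 mg/mL final) for 30 min at 37 C. Acetylthiocholine/DTNB was then added; thiocholine was read colorimetrically after 10 min at room temperature.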

Test [10] has as its target Voltage-gated inwardly rectifying potassium channel KCNH2 (Homo sapiens) (UniProt Q12809). Nature of the test: Human Ether-a-go-go-Related Gene (hERG) channel small molecule antagonists: fluorescence cell-based qHTS assay (AID 1671200).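 Also: hERG-expressing U2OS cells given a thallium stimulus after FluxOR II dye loading; series mostly up to about 77 µM; % is scaled to controls: 0 for no effect and ±100 for the full control effect; nearly all actives have a fitted effect of over 50% in size.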 A digest of the protocol: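 U2OS cells expressing the channel were plated at 1000 cells/well, incubated overnight at 37 C, then loaded with FluxOR II thallium-sensitive dye for 1 h at room temperature in the dark, with a further 10 min at room temperature before stimulation.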

The nature of test [11]: Caspase-3/7 induction in CHO-K1 cells by small molecules, qHTS cell viability counter screen (AID 1346979). Also: nearly all actives have a fitted effect of over 35% in size. Also: potency is read from the fitted curve at half-maximal effect. A digest of the protocol: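 Wild-type CHO-K1 cells were seeded at 1,500 per well, rested 5hr at 37 C, then exposed to compounds in DMSO. After 16hr, CellTiter-Fluor reagent was added and fluorescence read 1hr later as the viability measure.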
Test [12] concerns the target Cytochrome P450 2D6 (Homo sapiens) (UniProt P10635). Nature of the test: Cytochrome P450 Family 2 Subfamily D Member 6 (CYP2D6) small molecule antagonists: luciferase reporter qHTS assay (AID 1671196). Also: nearly all actives have a fitted effect of over 50% in size. Also: potency is read from the fitted curve at half-maximal effect. A digest of the protocol:
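Room-temperature luminescent CYP2D6 activity assay: compound preincubated 10 min with enzyme–substrate mix, NADPH-initiated reaction 1 h, detection reagent 20 min before reading.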

The target in test [13] is Cytochrome P450 2C19 (Homo sapiens) (UniProt P33261). The test is described as follows: Cytochrome P450 Family 2 Subfamily C Member 19 (CYP2C19) small molecule antagonists: luciferase reporter qHTS assay (AID 1671197). Also: nearly all actives have a fitted effect of over 65% in size. Also: potency is read from the fitted curve at half-maximal effect. A digest of the protocol: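 CYP2C19 P450-Glo, 1536-well qHTS. Cpd + enzyme/proluciferin substrate 10 min RT; + NADPH regen, 37C 1 h; stop with luciferin detection reagent, 20 min RT, luminescence (RLU). Pos ctrl ketoconazole.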
Sequence of Cytochrome P450 2C19 (Homo sapiens) (P33261 whole entry, looked up): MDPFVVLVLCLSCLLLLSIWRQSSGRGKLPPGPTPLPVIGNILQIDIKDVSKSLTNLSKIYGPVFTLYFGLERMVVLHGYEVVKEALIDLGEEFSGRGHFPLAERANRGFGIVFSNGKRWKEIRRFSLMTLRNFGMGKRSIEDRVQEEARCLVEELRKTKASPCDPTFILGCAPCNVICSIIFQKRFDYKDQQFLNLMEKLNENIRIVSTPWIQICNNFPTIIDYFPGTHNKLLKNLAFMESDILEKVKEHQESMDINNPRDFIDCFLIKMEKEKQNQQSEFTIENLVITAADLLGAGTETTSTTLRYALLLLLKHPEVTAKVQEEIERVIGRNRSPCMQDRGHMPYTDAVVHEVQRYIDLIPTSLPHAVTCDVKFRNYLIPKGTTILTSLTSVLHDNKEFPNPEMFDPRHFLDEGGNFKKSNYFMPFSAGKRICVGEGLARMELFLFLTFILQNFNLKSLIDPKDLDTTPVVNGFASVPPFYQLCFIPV
In general terms: In a reporter assay the amount or activity of a reporter protein is the signal.

Test [14] concerns the target Cytochrome P450 2C9 (Homo sapiens) (UniProt P11712). The test is described as follows: Cytochrome P450 Family 2 Subfamily C Member 9 (CYP2C9) small molecule antagonists: luciferase reporter qHTS assay (AID 1671198). Also: nearly all actives have a fitted effect of over 50% in size. Also: potency is read from the fitted curve at half-maximal effect. A digest of the protocol: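 CYP2C9 activity was measured with a P450-Glo proluciferin substrate. Enzyme–substrate mix was held with compound for 10 min at room temperature, then NADPH regeneration solution was added for 1 h at 37C. Luciferin product was read as luminescence.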

Test [15] concerns the target Cytochrome P450 1A2 (Homo sapiens) (UniProt P05177). Nature of the test: Cytochrome P450 Family 1 Subfamily A Member 2 (CYP1A2) small molecule antagonists: luciferase reporter qHTS assay (AID 1671199). A digest of the protocol: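 Room-temperature CYP1A2 reaction with proluciferin substrate: compounds added from DMSO, 10 min preincubation, NADPH regeneration for 1 h. Luciferin detection reagent then added; luminescence recorded as RLU.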

The target of test [16] is Nuclear receptor subfamily 1 group I member 2 (Rattus norvegicus) (UniProt Q9R1A7). The test is described as follows: Rat pregnane X receptor (rPXR) activation by small molecules, qHTS assay (AID 1346983). Also: % is scaled to controls: 0 for no effect and ±100 for the full control effect; nearly all actives have a fitted effect of over 20% in size. To be noted: rPXR luciferase reporter cells, One-Glo luminescence, 24 h; max activation: stronger effect = higher value. A digest of the protocol:
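Cell-based rPXR luciferase reporter assay, 2,000 cells per well, rested 5hr at 37 C before compound addition in DMSO, then 24 hr at 37 C. One-Glo reagent was added and luminescence read after 30 min at room temperature.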

Test [17] concerns the target Cytochrome P450 3A4 (Homo sapiens) (UniProt P08684). The test is described as follows: Cytochrome P450 Family 3 Subfamily A Member 4 (CYP3A4) small molecule antagonists: luciferase reporter qHTS assay (AID 1671201). Also: nearly all actives have a fitted effect of over 50% in size. Also: potency is read from the fitted curve at half-maximal effect. An outline of the steps: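 P450-Glo CYP3A4 system with proluciferin substrate; compounds preincubated 10 min RT with enzyme-substrate mix, then NADPH regeneration added for 1 h RT. Detection reagent 20 min, luminescence read as relative luminescence units.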

“And” between values parts separate entries of the source, which are not always exact repeats. Equal values may be shown once. Unmarked numbers belong to inactive results. Results filed as inconclusive are left out. The source made the active and inactive calls. Unless noted, calls follow the shape of the dose curve; as a rule, active = well fitted curve in the direction sought with a large enough effect in the repeat runs; inconclusive = weak or mixed curves; inactive = no such curve, though single readings can be large; an effect the other way counts as inactive or inconclusive.

Sequence of Cytochrome P450 2C9 (Homo sapiens) (P11712 whole entry, looked up): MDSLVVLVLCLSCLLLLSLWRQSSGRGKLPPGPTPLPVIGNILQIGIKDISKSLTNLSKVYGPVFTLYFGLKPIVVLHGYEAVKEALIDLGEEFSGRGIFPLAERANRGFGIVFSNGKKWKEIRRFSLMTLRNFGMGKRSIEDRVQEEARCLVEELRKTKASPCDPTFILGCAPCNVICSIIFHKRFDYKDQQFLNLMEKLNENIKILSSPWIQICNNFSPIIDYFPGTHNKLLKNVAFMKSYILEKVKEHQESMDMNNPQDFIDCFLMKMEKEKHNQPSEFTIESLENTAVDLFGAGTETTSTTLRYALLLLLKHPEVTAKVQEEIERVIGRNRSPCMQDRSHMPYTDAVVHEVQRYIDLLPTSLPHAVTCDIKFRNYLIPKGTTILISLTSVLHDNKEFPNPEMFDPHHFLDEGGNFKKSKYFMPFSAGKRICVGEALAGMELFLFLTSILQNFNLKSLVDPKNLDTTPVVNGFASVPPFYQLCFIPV
Sequence of Cytochrome P450 3A4 (Homo sapiens) (P08684 whole entry, looked up): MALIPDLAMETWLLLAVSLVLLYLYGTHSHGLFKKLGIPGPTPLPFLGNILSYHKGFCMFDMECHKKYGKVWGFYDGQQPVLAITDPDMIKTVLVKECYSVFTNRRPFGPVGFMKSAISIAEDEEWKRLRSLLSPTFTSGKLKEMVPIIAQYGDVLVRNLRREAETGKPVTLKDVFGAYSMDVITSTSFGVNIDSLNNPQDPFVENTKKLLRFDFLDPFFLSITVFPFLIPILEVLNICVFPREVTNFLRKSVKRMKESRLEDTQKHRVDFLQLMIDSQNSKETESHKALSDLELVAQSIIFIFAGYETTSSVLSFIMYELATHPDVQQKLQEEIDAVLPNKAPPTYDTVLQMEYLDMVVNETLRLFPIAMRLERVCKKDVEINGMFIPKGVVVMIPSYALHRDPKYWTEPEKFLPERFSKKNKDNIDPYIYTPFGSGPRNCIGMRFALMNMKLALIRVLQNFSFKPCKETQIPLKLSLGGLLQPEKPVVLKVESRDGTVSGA
Sequence of Voltage-gated inwardly rectifying potassium channel KCNH2 (Homo sapiens) (Q12809 whole entry, looked up): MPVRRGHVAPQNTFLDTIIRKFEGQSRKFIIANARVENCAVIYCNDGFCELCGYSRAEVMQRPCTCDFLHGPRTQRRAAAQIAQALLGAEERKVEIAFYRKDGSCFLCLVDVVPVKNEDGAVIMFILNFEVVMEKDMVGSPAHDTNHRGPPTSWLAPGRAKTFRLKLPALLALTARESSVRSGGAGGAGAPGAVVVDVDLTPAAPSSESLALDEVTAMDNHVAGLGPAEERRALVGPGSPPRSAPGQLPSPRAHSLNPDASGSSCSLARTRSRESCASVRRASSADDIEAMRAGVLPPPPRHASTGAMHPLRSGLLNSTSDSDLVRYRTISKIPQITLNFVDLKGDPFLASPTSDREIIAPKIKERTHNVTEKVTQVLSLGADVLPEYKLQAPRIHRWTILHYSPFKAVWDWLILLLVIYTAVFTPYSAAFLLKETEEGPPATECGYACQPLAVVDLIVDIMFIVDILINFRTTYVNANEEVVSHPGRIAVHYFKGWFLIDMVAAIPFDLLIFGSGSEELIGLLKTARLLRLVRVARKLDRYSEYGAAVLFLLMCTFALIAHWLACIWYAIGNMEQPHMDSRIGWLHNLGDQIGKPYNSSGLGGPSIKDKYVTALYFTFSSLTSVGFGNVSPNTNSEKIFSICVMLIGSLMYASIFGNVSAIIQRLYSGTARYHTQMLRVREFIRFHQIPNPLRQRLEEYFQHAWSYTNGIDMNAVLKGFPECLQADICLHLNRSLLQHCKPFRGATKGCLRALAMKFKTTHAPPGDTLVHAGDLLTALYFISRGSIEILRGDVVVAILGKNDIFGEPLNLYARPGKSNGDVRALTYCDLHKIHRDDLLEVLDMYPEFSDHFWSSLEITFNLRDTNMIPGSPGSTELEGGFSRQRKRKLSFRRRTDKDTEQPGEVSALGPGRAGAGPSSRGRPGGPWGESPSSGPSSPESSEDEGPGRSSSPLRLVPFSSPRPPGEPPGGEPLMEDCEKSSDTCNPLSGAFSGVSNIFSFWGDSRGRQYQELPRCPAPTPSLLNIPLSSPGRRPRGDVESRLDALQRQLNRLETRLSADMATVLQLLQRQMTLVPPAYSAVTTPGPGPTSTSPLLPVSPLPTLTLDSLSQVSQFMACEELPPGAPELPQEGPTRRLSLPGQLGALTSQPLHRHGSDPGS
Sequence of Cytochrome P450 2D6 (Homo sapiens) (P10635 whole entry, looked up): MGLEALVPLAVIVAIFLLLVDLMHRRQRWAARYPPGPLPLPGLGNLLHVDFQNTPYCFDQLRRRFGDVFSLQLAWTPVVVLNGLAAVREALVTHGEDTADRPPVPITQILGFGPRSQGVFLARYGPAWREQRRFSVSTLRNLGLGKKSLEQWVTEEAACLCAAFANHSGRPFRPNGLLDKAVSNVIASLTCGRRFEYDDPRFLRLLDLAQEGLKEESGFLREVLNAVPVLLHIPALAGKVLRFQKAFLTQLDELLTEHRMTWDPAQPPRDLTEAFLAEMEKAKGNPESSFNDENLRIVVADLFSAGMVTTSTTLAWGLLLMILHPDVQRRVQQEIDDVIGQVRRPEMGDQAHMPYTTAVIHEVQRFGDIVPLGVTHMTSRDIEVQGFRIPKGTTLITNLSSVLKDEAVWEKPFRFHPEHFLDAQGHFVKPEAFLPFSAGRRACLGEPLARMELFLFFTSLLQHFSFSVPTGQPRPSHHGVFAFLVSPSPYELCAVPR
Sequence of Acetylcholinesterase (Homo sapiens) (P22303 whole entry, looked up): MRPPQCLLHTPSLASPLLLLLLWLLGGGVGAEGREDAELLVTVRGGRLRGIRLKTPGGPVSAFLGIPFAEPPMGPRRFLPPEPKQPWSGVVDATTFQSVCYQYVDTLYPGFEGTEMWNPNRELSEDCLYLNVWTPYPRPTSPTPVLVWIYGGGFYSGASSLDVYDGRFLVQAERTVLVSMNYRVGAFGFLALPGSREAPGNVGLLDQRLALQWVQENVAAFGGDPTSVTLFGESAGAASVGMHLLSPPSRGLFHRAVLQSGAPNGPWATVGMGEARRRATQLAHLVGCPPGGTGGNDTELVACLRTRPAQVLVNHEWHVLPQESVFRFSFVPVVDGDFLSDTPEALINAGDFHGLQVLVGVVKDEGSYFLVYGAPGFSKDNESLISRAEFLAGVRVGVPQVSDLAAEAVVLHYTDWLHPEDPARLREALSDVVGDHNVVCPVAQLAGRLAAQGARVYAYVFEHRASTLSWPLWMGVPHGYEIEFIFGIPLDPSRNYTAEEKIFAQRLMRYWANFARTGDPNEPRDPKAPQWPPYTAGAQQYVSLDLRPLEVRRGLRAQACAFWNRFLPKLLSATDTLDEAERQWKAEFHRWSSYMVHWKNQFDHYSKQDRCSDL
Sequence of Nuclear receptor subfamily 1 group I member 2 (Homo sapiens) (O75469 whole entry, looked up): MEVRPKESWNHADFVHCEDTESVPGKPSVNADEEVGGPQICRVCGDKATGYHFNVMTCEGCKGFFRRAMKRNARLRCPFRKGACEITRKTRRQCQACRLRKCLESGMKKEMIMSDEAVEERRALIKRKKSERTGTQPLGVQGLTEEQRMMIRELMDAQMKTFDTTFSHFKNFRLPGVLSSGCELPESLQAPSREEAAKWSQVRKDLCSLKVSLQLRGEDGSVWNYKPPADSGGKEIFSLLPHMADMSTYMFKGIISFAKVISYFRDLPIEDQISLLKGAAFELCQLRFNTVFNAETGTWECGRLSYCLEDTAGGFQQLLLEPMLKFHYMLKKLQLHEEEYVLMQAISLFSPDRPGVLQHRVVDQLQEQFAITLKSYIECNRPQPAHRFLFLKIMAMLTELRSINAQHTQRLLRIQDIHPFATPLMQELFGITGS
Sequence of Nuclear receptor subfamily 1 group I member 2 (Rattus norvegicus) (Q9R1A7 whole entry, looked up): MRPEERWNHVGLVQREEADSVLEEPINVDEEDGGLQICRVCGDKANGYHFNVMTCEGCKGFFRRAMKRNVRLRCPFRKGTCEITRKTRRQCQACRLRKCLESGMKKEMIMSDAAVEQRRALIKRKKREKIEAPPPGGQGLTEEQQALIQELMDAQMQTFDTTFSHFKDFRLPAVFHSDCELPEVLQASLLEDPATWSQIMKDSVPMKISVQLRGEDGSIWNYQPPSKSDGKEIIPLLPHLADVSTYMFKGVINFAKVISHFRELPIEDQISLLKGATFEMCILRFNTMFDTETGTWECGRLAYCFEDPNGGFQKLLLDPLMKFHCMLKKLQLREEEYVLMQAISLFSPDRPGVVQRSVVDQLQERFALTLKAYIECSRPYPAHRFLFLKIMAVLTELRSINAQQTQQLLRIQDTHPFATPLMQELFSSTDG

With `COCCOCCO`, the Potency result in test [1], in test [2], in test [3], in test [4], in test [6] and in [7] was “inactive” throughout. Besides, the Potency entry in test [8], in [9] and in [10] was “inactive” in each case. Further, the Potency in test [5] is 27.3 µM (active).
On to `II`, for which the Potency entry in test [1], in test [2], in test [3], in test [4], in test [5] and in test [6] was “inactive” in each case. Moreover, the Potency entry in test [8], in test [9] and in test [10] was “inactive” in each case. In addition, the Potency is 54.5 µM (active) in test [11]; 28.3 µM (active) in test [12]; 56.4 µM (active) in test [13]; 31.7 µM (active) in [14]; 71 µM (active) in test [15].
For `C=CCN1CC[C@]23c4c5ccc(O)c4O[C@H]2C(=O)CC[C@@]3(O)[C@H]1C5`, the Potency result in test [1], in test [2], in test [11], in test [3], in [4] and in test [10] was “inactive” each time. Besides, the max activation in test [16] is -2.21% and -3.34%.
Turning to `Nc1ccc(N=Nc2ccc(-c3ccc(N=Nc4c(S(=O)(=O)O)cc5cc(S(=O)(=O)O)c(N=Nc6ccccc6)c(O)c5c4N)cc3)cc2)c(N)c1`, the Potency in test [1] was 17.6 µM (active); in test [11], 17.6 µM (active); in test [4] it was 19.7 µM (active). The Potency entry in test [2], in test [3], in test [6], in test [7], in test [8] and in test [13] was “inactive” in each case. In addition, the Potency result in test [10] was “inactive”.
Consider `COP(=S)(OC)Oc1cc(Cl)c(I)cc1Cl`, for which the Potency entry in [2], in [11], in [3], in test [4], in [5] and in test [6] was “inactive” in each case. The Potency entry in test [7] and in test [12] was “inactive” throughout. Besides, the Potency in test [13] was 2.24 µM (active); in test [14] it was 3.99 µM (active); in [15], 12.6 µM (active); in test [17], 20 µM (active).
Turning to `CC1C(=O)C[C@]2(C(C)C)C[C@H]12` (stereo partly drawn), the Potency result in test [1], in test [2], in test [3], in [4], in test [6] and in test [7] was “inactive” throughout. Further, the Potency entry in [8], in test [9], in test [10] and in [17] was “inactive” throughout. The Potency in test [12] and in [13] was 34.5 µM (active) throughout.
In the case of `Clc1cc(Cl)c(Cl)c(Cl)c1`, the Potency result in test [1], in [2], in [11], in test [4], in [5] and in test [6] was “inactive” throughout. Moreover, the Potency entry in test [7], in test [8], in test [12], in test [13], in [14] and in test [10] was “inactive” in each case. For the same molecule, the Potency entry in [17] was “inactive”.
